According to PubChem BioAssay AID686978 (National Center for Advancing Translational Sciences (NCATS), 2013):
The whole screen tested about 420,000 compounds, of which about 64,000 (15%) were called active. About 27% were inconclusive and are not listed. The entries come from a sample that favours actives as a whole. A number with no mark means an inactive call. Calls follow the shape of the dose curve; as a rule, active = well fitted inhibition curve with a large enough effect; inconclusive = small, poorly fitted or top-dose-only effect; inactive = flat fitted curve, though single readings scatter.

test: qHTS for Inhibitors of human tyrosyl-DNA phosphodiesterase 1 (TDP1): qHTS in cells in absence of CPT; settings: DT40 Tdp1-/- hTDP1 cells, no CPT, ATP luminescence, 48 h; series mostly up to 46.2 µM; activity change, negative = growth inhibition: at the top concentration; also: nearly all actives have a fitted effect of over 55% in size
From the text: Human tyrosyl-DNA phosphodiesterase 1 (TDP1) is a novel repair gene, and we propose to use it as a new target for anticancer drug development. TDP1 is not an essential protein, but under treatment with topoisomerase I poison (camptothecin: CPT), TDP1 works as a critical factor for cell survival. To directly identify novel TDP1 inhibitors active in a cellular environment, we have knocked-out the Tdp1 gene in chicken DT40 cells (Tdp1-/-) and generated a complemented counterpart cells that contains a stable transfection of the human TDP1 gene (Tdp1-/-;hTDP1 cells). For the primary screen, Tdp1-/-;hTDP1 cells will be exposed to small molecules in the presence or absence of CPT, and their growth kinetics will be evaluated after 48 hours by measuring ATP activity. […] The hit compounds will then be evaluated in the presence or absence of CPT using Tdp1-/- cells. […] In tertiary assays, biochemical gel-based assays will be used to assess whether the hit compounds specifically target TDP1.
To this end, we have screened this cell line against the MLSMR in two primary screens. In one screen we add CPT and in the other we screen in the absence of CPT; this AID represents the screen where CPT was absent.
NIH Chemical Genomics Center [NCGC]
NIH Molecular Libraries Probe Centers Network [MLPCN]
Assay Submitter (PI): Yves Pommier, NCI
DT40-hTDP1 cells without 20 nM Camptothecin (add 20 microL of DMSO in 1 L of cell culture medium) were dispensed at 400 cells/5microL/well in tissue culture treated 1536-well white wall/solid bottom assay plates (Greiner Bio-One North America, NC, U.S.A.) using a Multidrop Combi 8 channel dispenser (Thermo Fisher, Waltham, MA, USA). 23 nL compounds and controls were transferred using the pin tool (Kalypsys, San Diego, CA, USA) to the assay plates. The assay plates were then incubated at 37 masculineC for a minimum 48 hr. Three microL of Cell Titer Glo solution was added to the plates and incubated at RT in dark for 30 min. Luminescence was read using ViewLux (Perkin Elmer) with 1 sec exposure slow speed, high gain and 2x binning.
% is scaled to controls: 0 for no effect and ±100 for the full control effect; potency is read from the fitted curve at half-maximal effect.

Q: Which Potency does the source give for `COC(=O)C1=C(c2ccc(OCc3ccccc3)cc2)C[C@@H]2CC[C@H]1N2C(=O)NCc1cccc(F)c1` here?
A: 14.6 µM (active)

Q: Which “activity change, negative = growth inhibition” value does the source give for `C=CC12CN(C)[C@@H]3C4CO[C@H](C[C@H]41)[C@]1(C(=O)Nc4ccccc41)[C@@H]32` (some centres not stated) here?
A: -0.165%

Q: Which “activity change, negative = growth inhibition” value does the source give for `O=C(Nc1cccc(F)c1)N1CC[C@@]2(CCCN(C(=O)Oc3ccccc3)C2)C1` here?
A: -69.5%

Q: With `O=c1[nH]c(=O)n(CCc2ccccc2)c(O)c1/C=N/N1CCOCC1` as the compound, how does the “activity change, negative = growth inhibition” value read?
A: -2.42%

Q: With `C/C=C/CC1(CC)C(=O)NC(=S)NC1=O` as the compound, how does the “activity change, negative = growth inhibition” value read?
A: -15.3%

Q: Which “activity change, negative = growth inhibition” value does the source give for `N#CC(C#N)=Cc1cc(O)c(O)c([N+](=O)[O-])c1` here?
A: -19.8%

Q: Which “activity change, negative = growth inhibition” value does the source give for `Cc1cccc(-n2c(O)c(C=NC34CN5CN(CN(C5)C3)C4)c(=O)[nH]c2=O)c1` here?
A: 6.16%

Q: Which “activity change, negative = growth inhibition” value does the source give for `CCN1C[C@]2(COC)C(O)C[C@H](OC)[C@@]34C5C[C@]6(O)C(OC)C(O)[C@](OC(C)=O)(C5C6OC(=O)c5ccccc5)C(C(OC)C23)C14` (some centres not stated) here?
A: 2.58%

Q: Which “activity change, negative = growth inhibition” value does the source give for `COc1ccc(NC(=O)c2cn(CCC#N)nc2-c2ccc([N+](=O)[O-])cc2)cc1` here?
A: 2.67%

Q: For `CN(C)C(=O)Oc1ccc(NC(=O)N2CCOCC2)cc1`, which “activity change, negative = growth inhibition” value is on record?
A: 15.6%

Q: Which “activity change, negative = growth inhibition” value does the source give for `O=C(N/N=C/c1c(O)n(C2CC2)c(=S)[nH]c1=O)c1ccccc1` here?
A: 2.47%

Q: Which Potency does the source give for `N#Cc1ccc(Cn2cc(C(=O)c3ccco3)c3ccccc32)cc1` here?
A: 23.1 µM (active)

Q: For `CCCCCn1c(=O)c(C(=O)NCc2ccccn2)c(O)c2ccccc21`, which Potency is on record?
A: 20.6 µM (active)

Q: For `CCCCC/C=C\C/C=C\C/C=C\C/C=C\CCCCCC(=O)NCCO`, which activity change, negative = growth inhibition is on record?
A: -2.9% [at 4.12 µM]

Q: With `O=C(N/N=C/c1c(O)n(Cc2ccccc2)c(=O)[nH]c1=O)c1ccccc1` as the compound, how does the Potency read?
A: inactive

Q: With `CC(C)C(N)C(=O)OCCOCn1cnc2c(=O)[nH]c(N)nc21` (configuration not stated) as the compound, how does the Potency read?
A: 4.11 µM (active)

Q: With `CCOP(=O)(OCC)C(O)c1ccc(OC)cc1OC` (configuration not stated) as the compound, how does the “activity change, negative = growth inhibition” value read?
A: -3.05%

Q: With `O=C(Cc1ccccc1[N+](=O)[O-])N1CCN(Cc2ccc3c(c2)OCO3)CC1` as the compound, how does the “activity change, negative = growth inhibition” value read?
A: -18.5%

Q: For `COCCNC(=O)CN1C2CCC1CC(O)(c1cccnc1)C2` (configuration not stated), which “activity change, negative = growth inhibition” value is on record?
A: -16.8%

Q: For `Cc1ccc(-c2nc3ccccc3c(=O)n2-c2ccc(Br)cn2)cc1`, which “activity change, negative = growth inhibition” value is on record?
A: -24.3%

Q: Which Potency does the source give for `COc1ccccc1CNC(=O)Cn1c(=O)oc2cc(Cl)ccc21` here?
A: 18.4 µM (active)

Q: With `C[C@]12CCC3C(CC[C@H]4C[C@@H](O)CC[C@]34C)C1CC[C@@H]2O` (some centres not stated) as the compound, how does the “activity change, negative = growth inhibition” value read?
A: 4.7%

Q: Which “activity change, negative = growth inhibition” value does the source give for `O=C(CCC(=O)N1C[C@H]2C[C@@H](C1)c1cccc(=O)n1C2)NCc1ccccc1C(F)(F)F` here?
A: -0.958%

Q: Which Potency does the source give for `CCOc1ccc(CN(CCCl)CCCl)cc1C(=O)OC` here?
A: 4.11 µM (active)

Q: For `CC1C2Cn3c(nc4ccccc43)C1N(C)O2` (configuration not stated), which “activity change, negative = growth inhibition” value is on record?
A: 6.08%

Q: For `CCCCCCN=C(CC)c1c(O)n(CCCC)c(=O)[nH]c1=O`, which Potency is on record?
A: 25.9 µM (active)

Q: Which Potency does the source give for `C[C@@H]1C[C@@H]2O[C@H]2/C=C\C=C\C(=O)Cc2c(Cl)c(O)cc(O)c2C(=O)O1` here?
A: 0.164 µM (active)

Q: With `CCCC[N+]1(C)C2CC(OC(=O)C(CO)c3ccccc3)CC1C1OC12` (configuration not stated) as the compound, how does the “activity change, negative = growth inhibition” value read?
A: 13.9%

Q: With `O=C(NCC1=C(c2ccc3ccccc3c2)C[C@@H]2CC[C@H]1N2Cc1ccco1)c1cccs1` as the compound, how does the Potency read?
A: 23.1 µM (active)

Q: For `COc1ccc(CNCCc2c[nH]c3ccccc23)cc1OC`, which Potency is on record?
A: 18.4 µM (active)

Q: For `O=c1c2ccccc2nc(/C=C/c2ccc(F)cc2)n1-c1ccccc1O`, which Potency is on record?
A: 16.4 µM (active)

Q: With `O=C(N/N=C/c1ccc([N+](=O)[O-])o1)c1cc([N+](=O)[O-])cc([N+](=O)[O-])c1O` as the compound, how does the “activity change, negative = growth inhibition” value read?
A: -54%

Q: Which Potency does the source give for `CN(C)c1cccc(C(=O)Nc2nc3ccc(S(=O)(=O)NC(C)(C)C)cc3s2)c1` here?
A: 11.6 µM (active)

Q: With `ClCCN(CCCl)c1ccc(C=Nc2ccc(/C=C/c3ccnc4ccccc34)cc2)cc1` as the compound, how does the Potency read?
A: 11.2 µM (active)

Q: Which “activity change, negative = growth inhibition” value does the source give for `CN(C)C(=O)Oc1ccc2c(c1)O/C(=C\c1ccccc1)C2=O` here?
A: 1.24%

Q: With `CC[N+](CC)(CC)CCCCCCCCCC[N+](CC)(CC)CC` as the compound, how does the “activity change, negative = growth inhibition” value read?
A: -1.16%

Q: For `CC(CCC(=O)O)C1CCC2C3C(O)C[C@@H]4CC(O)CC[C@@]4(C)C3CC[C@@]12C` (some centres not stated), which Potency is on record?
A: inactive

Q: With `CCOC(=O)C(O)(c1ccc(N=Cc2ccccc2O)c(C)c1)C(F)(F)F` (configuration not stated) as the compound, how does the “activity change, negative = growth inhibition” value read?
A: 26.3%

Q: With `CCC(=NCCCO)c1c(O)n(-c2ccc(OC)cc2)c(=O)[nH]c1=O` as the compound, how does the “activity change, negative = growth inhibition” value read?
A: -12.9%

Q: With `C=C(C)C1(CCCC)C(=O)NC(=S)NC1=O` as the compound, how does the “activity change, negative = growth inhibition” value read?
A: -16.4%

Q: Which “activity change, negative = growth inhibition” value does the source give for `c1ccc(CCNC2CCCCCC2)cc1` here?
A: -14.6%

Q: For `COC(=O)C1=C(c2ccc(Cl)c(C(F)(F)F)c2)C[C@@H]2CC[C@H]1N2C(=O)NC1CC1`, which Potency is on record?
A: 10.3 µM (active)

Q: For `O=c1[nH]c(=O)n(CCc2ccc(F)cc2)c(O)c1/C=N/N1CCCCC1`, which “activity change, negative = growth inhibition” value is on record?
A: -14.5%

Q: Which “activity change, negative = growth inhibition” value does the source give for `CC[N+]1(CCOC(=O)C(O)(c2ccccc2)c2ccccc2)CCCCC1` here?
A: -6.5%

Q: For `Cc1c(Oc2cc(NN3CCCCC3)c([N+](=O)[O-])cc2[N+](=O)[O-])cccc1[N+](=O)[O-]`, which “activity change, negative = growth inhibition” value is on record?
A: -29.6%

Q: For `O=C1C2(Cl)C3(Cl)C4(Cl)C(Cl)(Cl)C5(Cl)C3(Cl)C1(Cl)C5(Cl)C24Cl` (configuration not stated), which Potency is on record?
A: 16.4 µM (active)

Q: Which “activity change, negative = growth inhibition” value does the source give for `CC12CN3CC(C)(CN(C1)C3c1cccs1)C2` (configuration not stated) here?
A: -6.5%
